Assay results from ChEMBL document CHEMBL1961873, “Compounds: GSK PKIS; Assays: Nanosyn kinase panel” (2012).
Where “and” joins values, the source holds several entries; their conditions need not be identical. Equal values may be shown once.

What was measured:
[1] = target: Serine/threonine-protein kinase MRCK alpha (Homo sapiens) (UniProt Q5VT25); settings: at 0.1 µM
[2] = target: Serine/threonine-protein kinase MRCK alpha (Homo sapiens) (UniProt Q5VT25); settings: at 1 µM
[3] = target: Serine/threonine-protein kinase MRCK beta (Homo sapiens) (UniProt Q9Y5S2); settings: at 0.1 µM
[4] = target: Serine/threonine-protein kinase MRCK beta (Homo sapiens) (UniProt Q9Y5S2); settings: at 1 µM
[5] = target: Ribosomal protein S6 kinase alpha-5 (Homo sapiens) (UniProt O75582); settings: at 0.1 µM
[6] = target: Ribosomal protein S6 kinase alpha-5 (Homo sapiens) (UniProt O75582); settings: at 1 µM
[7] = target: Ribosomal protein S6 kinase alpha-4 (Homo sapiens) (UniProt O75676); settings: at 0.1 µM
[8] = target: Ribosomal protein S6 kinase alpha-4 (Homo sapiens) (UniProt O75676); settings: at 1 µM
[9] = target: Ribosomal protein S6 kinase beta-1 (Homo sapiens) (UniProt P23443); settings: at 0.1 µM
[10] = target: Ribosomal protein S6 kinase beta-1 (Homo sapiens) (UniProt P23443); settings: at 1 µM

Ribosomal protein S6 kinase alpha-5 (Homo sapiens), sequence (O75582 whole entry, looked up): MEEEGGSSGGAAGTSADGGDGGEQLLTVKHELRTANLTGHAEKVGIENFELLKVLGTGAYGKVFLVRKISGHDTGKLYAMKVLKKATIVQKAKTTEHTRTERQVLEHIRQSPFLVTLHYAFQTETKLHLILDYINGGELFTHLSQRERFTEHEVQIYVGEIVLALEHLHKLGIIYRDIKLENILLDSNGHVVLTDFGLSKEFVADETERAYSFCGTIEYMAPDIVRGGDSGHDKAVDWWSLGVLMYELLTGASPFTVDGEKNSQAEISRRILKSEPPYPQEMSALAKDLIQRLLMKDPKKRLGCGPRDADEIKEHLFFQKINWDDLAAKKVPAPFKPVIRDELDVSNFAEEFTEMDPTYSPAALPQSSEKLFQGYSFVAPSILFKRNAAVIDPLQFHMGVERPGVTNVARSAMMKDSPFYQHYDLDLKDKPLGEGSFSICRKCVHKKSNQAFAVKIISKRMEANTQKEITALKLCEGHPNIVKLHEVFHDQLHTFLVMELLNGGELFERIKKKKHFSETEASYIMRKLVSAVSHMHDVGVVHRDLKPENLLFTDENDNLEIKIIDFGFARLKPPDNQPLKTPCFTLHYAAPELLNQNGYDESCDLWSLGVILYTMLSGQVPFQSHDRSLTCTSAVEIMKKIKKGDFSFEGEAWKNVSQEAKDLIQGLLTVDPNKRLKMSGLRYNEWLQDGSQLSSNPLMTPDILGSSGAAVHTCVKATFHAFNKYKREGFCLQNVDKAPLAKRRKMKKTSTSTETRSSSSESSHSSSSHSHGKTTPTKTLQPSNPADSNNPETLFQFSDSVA
Ribosomal protein S6 kinase alpha-4 (Homo sapiens), sequence (O75676 whole entry, looked up): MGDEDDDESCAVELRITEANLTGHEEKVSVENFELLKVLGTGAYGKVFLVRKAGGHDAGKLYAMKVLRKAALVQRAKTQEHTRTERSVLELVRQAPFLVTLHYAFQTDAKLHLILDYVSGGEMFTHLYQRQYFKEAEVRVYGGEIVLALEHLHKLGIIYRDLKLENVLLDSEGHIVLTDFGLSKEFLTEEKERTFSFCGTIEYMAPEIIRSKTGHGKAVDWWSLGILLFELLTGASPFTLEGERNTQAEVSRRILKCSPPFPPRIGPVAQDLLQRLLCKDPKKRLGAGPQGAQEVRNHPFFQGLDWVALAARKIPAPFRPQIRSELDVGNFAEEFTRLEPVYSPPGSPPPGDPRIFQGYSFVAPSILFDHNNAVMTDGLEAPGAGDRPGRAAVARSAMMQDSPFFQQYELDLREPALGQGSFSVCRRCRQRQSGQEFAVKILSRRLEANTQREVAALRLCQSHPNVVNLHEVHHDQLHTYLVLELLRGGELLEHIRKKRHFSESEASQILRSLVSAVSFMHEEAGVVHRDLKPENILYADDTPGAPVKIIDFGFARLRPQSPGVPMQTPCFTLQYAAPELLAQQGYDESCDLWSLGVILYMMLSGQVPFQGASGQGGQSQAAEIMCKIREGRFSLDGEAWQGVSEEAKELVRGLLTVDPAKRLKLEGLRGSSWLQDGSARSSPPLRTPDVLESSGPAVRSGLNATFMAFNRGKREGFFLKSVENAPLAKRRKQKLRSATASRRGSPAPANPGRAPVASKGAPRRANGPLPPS
Serine/threonine-protein kinase MRCK beta (Homo sapiens), sequence (Q9Y5S2 whole entry): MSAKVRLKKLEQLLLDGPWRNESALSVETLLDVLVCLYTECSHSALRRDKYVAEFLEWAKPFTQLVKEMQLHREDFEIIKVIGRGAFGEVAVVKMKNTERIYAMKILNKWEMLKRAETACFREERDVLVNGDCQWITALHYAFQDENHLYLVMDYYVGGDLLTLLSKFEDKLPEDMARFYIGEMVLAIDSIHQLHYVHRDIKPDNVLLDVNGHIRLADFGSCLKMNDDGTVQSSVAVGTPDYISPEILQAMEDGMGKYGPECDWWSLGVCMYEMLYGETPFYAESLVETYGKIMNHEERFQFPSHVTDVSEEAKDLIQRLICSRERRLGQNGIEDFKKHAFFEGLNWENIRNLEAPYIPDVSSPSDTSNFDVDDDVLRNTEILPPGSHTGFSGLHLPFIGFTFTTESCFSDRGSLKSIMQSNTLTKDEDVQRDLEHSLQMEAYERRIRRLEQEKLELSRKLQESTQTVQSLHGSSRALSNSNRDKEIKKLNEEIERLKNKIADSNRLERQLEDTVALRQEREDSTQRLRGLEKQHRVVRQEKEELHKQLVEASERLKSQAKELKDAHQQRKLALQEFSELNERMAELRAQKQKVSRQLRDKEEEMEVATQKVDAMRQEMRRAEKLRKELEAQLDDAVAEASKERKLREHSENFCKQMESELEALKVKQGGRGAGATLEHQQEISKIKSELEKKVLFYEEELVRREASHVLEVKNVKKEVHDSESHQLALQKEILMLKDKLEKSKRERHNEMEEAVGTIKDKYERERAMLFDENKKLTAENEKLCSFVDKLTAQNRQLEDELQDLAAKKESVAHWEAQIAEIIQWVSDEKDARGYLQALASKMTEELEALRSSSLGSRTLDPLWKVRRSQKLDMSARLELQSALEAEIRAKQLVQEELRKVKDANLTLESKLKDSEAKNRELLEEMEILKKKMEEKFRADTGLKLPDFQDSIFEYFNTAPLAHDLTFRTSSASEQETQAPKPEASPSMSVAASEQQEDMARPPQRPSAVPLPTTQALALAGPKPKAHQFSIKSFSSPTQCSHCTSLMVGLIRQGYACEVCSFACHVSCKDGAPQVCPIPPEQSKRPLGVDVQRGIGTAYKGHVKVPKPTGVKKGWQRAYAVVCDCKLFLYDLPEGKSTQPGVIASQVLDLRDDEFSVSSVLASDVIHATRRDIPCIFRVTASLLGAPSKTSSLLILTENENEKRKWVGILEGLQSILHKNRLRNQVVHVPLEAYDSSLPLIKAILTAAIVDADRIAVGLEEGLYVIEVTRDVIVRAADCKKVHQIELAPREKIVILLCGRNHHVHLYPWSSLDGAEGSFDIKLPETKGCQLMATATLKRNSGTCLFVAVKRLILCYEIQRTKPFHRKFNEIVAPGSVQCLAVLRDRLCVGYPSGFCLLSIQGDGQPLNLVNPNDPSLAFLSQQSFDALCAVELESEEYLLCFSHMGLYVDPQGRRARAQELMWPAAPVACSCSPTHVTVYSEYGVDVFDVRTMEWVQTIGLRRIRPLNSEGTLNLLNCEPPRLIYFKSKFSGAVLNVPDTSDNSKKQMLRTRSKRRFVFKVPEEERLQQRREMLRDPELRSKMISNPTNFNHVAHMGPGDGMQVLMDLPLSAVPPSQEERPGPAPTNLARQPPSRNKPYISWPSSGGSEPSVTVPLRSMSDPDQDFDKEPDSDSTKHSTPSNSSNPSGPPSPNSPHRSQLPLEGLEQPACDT
Serine/threonine-protein kinase MRCK alpha (Homo sapiens), sequence (Q5VT25 whole entry): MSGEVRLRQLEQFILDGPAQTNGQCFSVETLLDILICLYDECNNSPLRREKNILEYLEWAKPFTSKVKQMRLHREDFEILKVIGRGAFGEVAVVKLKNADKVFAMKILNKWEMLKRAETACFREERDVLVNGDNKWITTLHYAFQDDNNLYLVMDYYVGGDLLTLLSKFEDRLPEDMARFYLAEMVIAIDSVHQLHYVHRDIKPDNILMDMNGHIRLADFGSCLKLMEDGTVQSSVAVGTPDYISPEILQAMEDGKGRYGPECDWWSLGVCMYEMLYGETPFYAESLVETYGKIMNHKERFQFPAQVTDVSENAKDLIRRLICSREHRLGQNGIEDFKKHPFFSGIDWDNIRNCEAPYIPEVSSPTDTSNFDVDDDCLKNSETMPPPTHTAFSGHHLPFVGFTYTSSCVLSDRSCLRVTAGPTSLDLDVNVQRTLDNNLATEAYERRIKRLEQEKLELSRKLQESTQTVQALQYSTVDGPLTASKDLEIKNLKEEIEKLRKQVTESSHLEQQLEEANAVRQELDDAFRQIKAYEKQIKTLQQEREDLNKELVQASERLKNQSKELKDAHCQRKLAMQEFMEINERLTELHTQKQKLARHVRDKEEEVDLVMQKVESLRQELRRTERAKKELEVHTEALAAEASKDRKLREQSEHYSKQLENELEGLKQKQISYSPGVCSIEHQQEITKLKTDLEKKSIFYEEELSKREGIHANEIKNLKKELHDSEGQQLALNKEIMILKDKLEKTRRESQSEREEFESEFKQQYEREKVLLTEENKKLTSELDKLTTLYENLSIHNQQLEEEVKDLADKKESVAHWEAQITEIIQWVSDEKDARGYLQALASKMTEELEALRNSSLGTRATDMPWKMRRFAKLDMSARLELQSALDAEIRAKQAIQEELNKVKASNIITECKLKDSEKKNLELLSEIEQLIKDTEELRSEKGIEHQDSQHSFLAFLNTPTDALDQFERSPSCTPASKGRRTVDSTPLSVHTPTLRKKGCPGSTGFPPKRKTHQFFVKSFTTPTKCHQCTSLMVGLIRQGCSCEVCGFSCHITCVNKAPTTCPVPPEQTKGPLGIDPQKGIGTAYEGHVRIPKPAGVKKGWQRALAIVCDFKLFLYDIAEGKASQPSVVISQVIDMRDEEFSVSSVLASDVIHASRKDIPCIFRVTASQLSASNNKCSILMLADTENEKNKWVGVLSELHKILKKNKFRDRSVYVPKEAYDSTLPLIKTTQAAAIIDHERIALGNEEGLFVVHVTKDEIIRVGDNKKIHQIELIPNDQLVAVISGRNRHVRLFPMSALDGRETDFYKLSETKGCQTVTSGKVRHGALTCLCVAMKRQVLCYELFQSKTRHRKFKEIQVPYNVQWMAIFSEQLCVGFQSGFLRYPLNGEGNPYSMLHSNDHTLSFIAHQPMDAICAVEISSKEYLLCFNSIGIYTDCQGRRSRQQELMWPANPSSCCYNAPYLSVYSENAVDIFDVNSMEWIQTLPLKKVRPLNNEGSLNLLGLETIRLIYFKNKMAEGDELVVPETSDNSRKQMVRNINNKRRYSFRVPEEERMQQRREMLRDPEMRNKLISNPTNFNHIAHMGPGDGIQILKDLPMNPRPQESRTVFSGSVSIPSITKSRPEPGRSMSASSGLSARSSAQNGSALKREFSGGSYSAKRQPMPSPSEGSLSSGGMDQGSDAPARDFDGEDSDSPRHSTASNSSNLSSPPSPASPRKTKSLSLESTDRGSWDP

CCOc1ccc2c(-c3ccnc(Nc4cc(OC)cc(C(F)(F)F)c4)n3)cnn2n1
inhibition [1]: -0.76%
inhibition [2]: -0.62%
inhibition [3]: 0.09%
inhibition [4]: 0.13%
inhibition [5]: 1.4%
inhibition [6]: 2.37%
inhibition [7]: 1.07%
inhibition [8]: -0.61%
inhibition [9]: 0.27%
inhibition [10]: 0.73%

CN(c1ccc(NC(=O)NCCN2CCOCC2)cc1)c1ccnc(Nc2ccc(CS(C)(=O)=O)cc2)n1
inhibition [1]: -0.04%
inhibition [2]: 2.59%
inhibition [3]: 0.01%
inhibition [4]: 0.6%
inhibition [5]: 3.04%
inhibition [6]: 3.65%
inhibition [7]: 2.62%
inhibition [8]: 3.19%
inhibition [9]: 1.53%
inhibition [10]: 1.23%

Nc1nccc(-c2c(-c3ccc(F)cc3)ncn2C2CCNCC2)n1
inhibition [1]: 0.35% and 0.18%
inhibition [2]: 2.58% and 5.06%
inhibition [3]: 0.52% and 1.07%
inhibition [4]: 1.72% and 3.43%
inhibition [5]: -2.32% and -0.28%
inhibition [6]: -1.5% and 1.46%
inhibition [7]: -1.86% and 0.59%
inhibition [8]: -1.17% and 2.2%
inhibition [9]: -1.49% and 0.02%
inhibition [10]: -0.77% and 0.22%

Fc1ccc(Nc2nccc(-c3c(-c4ccc(C(F)(F)F)cc4)nn4ncccc34)n2)cc1F
inhibition [1]: -0.28%
inhibition [2]: -1.12%
inhibition [3]: -0.35%
inhibition [4]: 1.04%
inhibition [5]: 2.66%
inhibition [6]: 2.7%
inhibition [7]: -0.61%
inhibition [8]: 2%
inhibition [9]: 1.31%
inhibition [10]: 0.33%

CNC(=O)c1sc(-n2cnc3cc(OC)c(OC)cc32)cc1OCc1ccccc1C(F)(F)F
inhibition [1]: -1.57%
inhibition [2]: 2.7%
inhibition [3]: 0.75%
inhibition [4]: -0.54%
inhibition [5]: 1.63%
inhibition [6]: -0.43%
inhibition [7]: 3.06%
inhibition [8]: 2.24%
inhibition [9]: 1.25%
inhibition [10]: 0.64%

Nc1ncnc2occ(-c3ccc(NC(=O)Nc4cc(C(F)(F)F)ccc4F)cc3)c12
inhibition [1]: 0.43%
inhibition [2]: -0.27% and 0.62%
inhibition [3]: 0.53% and -0.08%
inhibition [4]: 0.77% and -0.99%
inhibition [5]: 5.58% and -0.86%
inhibition [6]: 23.9% and 10.9%
inhibition [7]: 3.23% and -1.15%
inhibition [8]: 19.7% and 6.99%
inhibition [9]: 28.2% and 17.1%
inhibition [10]: 77.4% and 70.2%

N#Cc1ccc2c(-c3ccnc(NC4CC4)n3)c(-c3ccc(F)cc3)nn2c1
inhibition [1]: 0.79%
inhibition [2]: 0.87%
inhibition [3]: 0.13%
inhibition [4]: 0.52%
inhibition [5]: 0.77%
inhibition [6]: -0.33%
inhibition [7]: 0.92%
inhibition [8]: -0.56%
inhibition [9]: 0.06%
inhibition [10]: -0.85%

CCCNc1cccc(-n2ncc3c(N/N=C/c4ccncc4)ncnc32)c1
inhibition [1]: 1.31%
inhibition [2]: 5.18%
inhibition [3]: -0.11%
inhibition [4]: 0.92%
inhibition [5]: -4.25%
inhibition [6]: -2.6%
inhibition [7]: 1.74%
inhibition [8]: 2.6%
inhibition [9]: 1.2%
inhibition [10]: 8.74%

CS(=O)(=O)Nc1ccc(-c2cc(-c3ccccc3)cc(C(N)=O)c2N)cc1
inhibition [1]: -0.32%
inhibition [2]: 0.21%
inhibition [3]: 0.74%
inhibition [4]: 1.3%
inhibition [5]: 3.96%
inhibition [6]: 1.83%
inhibition [7]: -0.81%
inhibition [8]: 0.34%
inhibition [9]: -1.22%
inhibition [10]: 0.07%

COc1cc(Nc2ncc(-c3ccccc3)o2)cc(OC)c1
inhibition [1]: -6.08%
inhibition [2]: -1.27%
inhibition [3]: -0.81%
inhibition [4]: 0.65%
inhibition [5]: 2.3%
inhibition [6]: -0.44%
inhibition [7]: 2.85%
inhibition [8]: 2.84%
inhibition [9]: 2.08%
inhibition [10]: 3.04%

NS(=O)(=O)c1ccc(N/N=C2\C(=O)Nc3ccc(C(=O)NCc4ccncc4)cc32)cc1
inhibition [1]: 0.07%
inhibition [2]: 3.72%
inhibition [3]: -0.38%
inhibition [4]: 2.29%
inhibition [5]: 5.11%
inhibition [6]: 9.08%
inhibition [7]: 3.9%
inhibition [8]: 14.5%
inhibition [9]: 1.29%
inhibition [10]: 6.6%

O=C(O[C@H]1CN[C@H](C#Cc2cc3ncnc(Nc4ccc(OCc5cccc(F)c5)c(Cl)c4)c3s2)C1)N1CCOCC1
inhibition [1]: -0.44%
inhibition [2]: 0.92%
inhibition [3]: 0.34%
inhibition [4]: 0.26%
inhibition [5]: -0.86%
inhibition [6]: 0.41%
inhibition [7]: 2.64%
inhibition [8]: 4.39%
inhibition [9]: 1.72%
inhibition [10]: 2.85%

CCn1c(-c2nonc2N)nc2cncc(C(=O)NCCNC)c21
inhibition [1]: 14.6%
inhibition [2]: 69.9%
inhibition [3]: 23.3%
inhibition [4]: 66.7%
inhibition [5]: 55.2%
inhibition [6]: 76.8%
inhibition [7]: 35.5%
inhibition [8]: 71.4%
inhibition [9]: 31.9%
inhibition [10]: 78.2%

CN1CCC(n2cnc(-c3ccc(F)cc3)c2-c2ccnc(NCCO)n2)CC1
inhibition [1]: 0.14%
inhibition [2]: 2.92%
inhibition [3]: -1.48%
inhibition [4]: 0.28%
inhibition [5]: 3.35%
inhibition [6]: 4.7%
inhibition [7]: 1.86%
inhibition [8]: 4.02%
inhibition [9]: 0.69%
inhibition [10]: 1.98%

OCCCNc1nccc(-c2c(-c3ccc(F)cc3)nn3cc(C(F)(F)F)ccc23)n1
inhibition [1]: 0.26%
inhibition [2]: -1.54%
inhibition [3]: 0.31%
inhibition [4]: 1.86%
inhibition [5]: 4.64%
inhibition [6]: 4.76%
inhibition [7]: 2.6%
inhibition [8]: 5.75%
inhibition [9]: 3.2%
inhibition [10]: 2.94%
